Assay results published in the supplement of paper PMC7156485.
Structures can show the parent of a compound that is named as a salt.

What follows are compounds tested on TDF (assay: H1.0 immunofluorescence intensity relative to DMSO (% of DMSO); higher = stronger H1.0 induction, active = 120 or more). Conditions: concentration: 10 µM; 24 h.
Method in brief: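 HCC1569 and TDF cells were seeded at 800 per well in 384-well plates in RPMI with 10% FBS and treated with compounds at 10 µM for 24 h at 37 °C, in triplicate. After fixation in 3.7% formaldehyde, cells were stained with a rabbit anti-H1.0 antibody, an AlexaFluor 647 secondary and DAPI, and six fields per well were imaged at ×10. H1.0 nuclear intensity or cell number is given as percent of the plate control, using the median of replicates, with HCC1569 values smoothed for positional effects.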
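Further: TDF is a line of transformed human dermal fibroblasts of mesenchymal origin.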

H1.0 immunofluorescence intensity, inactive:
CC1(C)OC2CC(=O)OCC23C1CC(=O)C1(C)C3CCC2(C)C(c3ccoc3)OC(=O)C3OC321 (stereo unspecified) [Limonin] 92.2
CCCCCCCC/C=C\CCCCCCCC(=O)NCc1ccc(O)c(OC)c1 [(9Z)-N-(4-hydroxy-3-methoxybenzyl)-9-octadecenamide] 95.2
CC1(C)CCC(C)(C)c2cc(C(=O)Nc3ccc(C(=O)O)cc3)ccc21 91.8
O=c1c(-c2ccc(O)cc2)coc2cc(OC3OC(CO)C(O)C(O)C3O)ccc12 (stereo unspecified) [Daidzin] 94.8
O.O.O=c1c(O)c(-c2ccc(O)c(O)c2)oc2cc(O)cc(O)c12 [Quercetin dihydrate] 90.2
O=C(Nc1cccc(Nc2ncc(Br)c(NCCc3cnc[nH]3)n2)c1)N1CCCC1 113
CC(C(O)c1ccc(O)cc1)N1CCC(Cc2ccccc2)CC1 (stereo unspecified) [Ifenprodil tartrate] 94.5
COC(=O)C1=C(C)NC(C)=C(C(=O)OCCN(C)Cc2ccccc2)C1c1cccc([N+](=O)[O-])c1.Cl (stereo unspecified) [Nicardipine.HCl] 98.7
CCCCCCCCCCCC=CCCCCCCC(=O)O [8(Z)-Eicosenoic acid] 100
CC(C)(C)c1ccc(S(=O)(=O)NCc2ccc(C(=O)Nc3cccnc3)cc2)cc1 86.8
COc1ccc2c(c1OC)C(=O)OC2C1c2c(cc3c(c2OC)OCO3)CCN1C (racemic) 105
